Measured values reported in PubChem BioAssay.
Activity calls are given as the source filed them.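 How the source made its calls: active means normalized viability below 100% at a tested concentration; inactive means the rest.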

Experiment: drug combination growth inhibition, ovarian cancer – cell-based, oncology-focused library, rucaparib conditional, profiling panel (AID 1508598)
Conditions: patient-derived ovarian cancer cells, CellTiter-Glo viability, 144 h, hits give low values
[1] = at 0.000305 µM, OCI-C5x cells, with rucaparib 10 µM, 100% = cells with rucaparib alone
[2] = at 0.000305 µM, OCI-C5x cells, without rucaparib
[3] = at 0.000305 µM, OCI-P5x cells, with rucaparib 20 µM, 100% = cells with rucaparib alone
[4] = at 0.000305 µM, OCI-P5x cells, without rucaparib
[5] = at 0.00122 µM, OCI-C5x cells, with rucaparib 10 µM, 100% = cells with rucaparib alone
[6] = at 0.00122 µM, OCI-C5x cells, without rucaparib
[7] = at 0.00122 µM, OCI-P5x cells, with rucaparib 20 µM, 100% = cells with rucaparib alone
[8] = at 0.00122 µM, OCI-P5x cells, without rucaparib
[9] = at 0.00488 µM, OCI-C5x cells, with rucaparib 10 µM, 100% = cells with rucaparib alone
[10] = at 0.00488 µM, OCI-C5x cells, without rucaparib
[11] = at 0.00488 µM, OCI-P5x cells, with rucaparib 20 µM, 100% = cells with rucaparib alone
[12] = at 0.00488 µM, OCI-P5x cells, without rucaparib
[13] = at 0.0195 µM, OCI-C5x cells, with rucaparib 10 µM, 100% = cells with rucaparib alone
[14] = at 0.0195 µM, OCI-C5x cells, without rucaparib
[15] = at 0.0195 µM, OCI-P5x cells, with rucaparib 20 µM, 100% = cells with rucaparib alone
[16] = at 0.0195 µM, OCI-P5x cells, without rucaparib
[17] = at 0.0781 µM, OCI-C5x cells, with rucaparib 10 µM, 100% = cells with rucaparib alone
[18] = at 0.0781 µM, OCI-C5x cells, without rucaparib
[19] = at 0.0781 µM, OCI-P5x cells, with rucaparib 20 µM, 100% = cells with rucaparib alone
[20] = at 0.0781 µM, OCI-P5x cells, without rucaparib
[21] = at 0.313 µM, OCI-C5x cells, with rucaparib 10 µM, 100% = cells with rucaparib alone
[22] = at 0.313 µM, OCI-C5x cells, without rucaparib
[23] = at 0.313 µM, OCI-P5x cells, with rucaparib 20 µM, 100% = cells with rucaparib alone
[24] = at 0.313 µM, OCI-P5x cells, without rucaparib
[25] = at 1.25 µM, OCI-C5x cells, with rucaparib 10 µM, 100% = cells with rucaparib alone
[26] = at 1.25 µM, OCI-C5x cells, without rucaparib
[27] = at 1.25 µM, OCI-P5x cells, with rucaparib 20 µM, 100% = cells with rucaparib alone
[28] = at 1.25 µM, OCI-P5x cells, without rucaparib
[29] = at 5 µM, OCI-C5x cells, with rucaparib 10 µM, 100% = cells with rucaparib alone
[30] = at 5 µM, OCI-C5x cells, without rucaparib
[31] = at 5 µM, OCI-P5x cells, with rucaparib 20 µM, 100% = cells with rucaparib alone
[32] = at 5 µM, OCI-P5x cells, without rucaparib

Measured: viability

CC[C@]1(O)C[C@@H]2CN(CCc3c([nH]c4ccccc34)[C@@](C(=O)OC)(c3cc4c(cc3OC)N(C=O)[C@H]3[C@@](O)(C(=O)OC)[C@H](OC(C)=O)[C@]5(CC)C=CCN6CC[C@@]43[C@@H]65)C2)C1
active: [3] 91.7% | [4] 90.9% | [7] 73.6% | [8] 31.5% | [9] 66.7% | [10] 41.5% | [11] 51% | [12] 17.7% | [13] 44.5% | [14] 29% | [15] 57.9% | [16] 14.5% | [17] 36.6% | [18] 24% | [19] 49.3% | [20] 12.1% | [21] 34% | [22] 23.4% | [23] 49.8% | [24] 10.9% | [25] 33.5% | [26] 23.5% | [27] 44.2% | [28] 12.2% | [29] 34.1% | [30] 22.9% | [31] 43% | [32] 11.8%
inactive: [1] 113% | [2] 110% | [5] 106% | [6] 106%

O=C(/C=C/c1ccc2ccccc2n1)c1ccncc1
active: [3] 96% | [4] 84.9% | [7] 99.6% | [8] 91.2% | [11] 70.3% | [12] 17.7% | [15] 56.8% | [16] 13.9% | [19] 51.3% | [20] 15.5% | [23] 54.4% | [24] 13.6% | [27] 34.2% | [29] 3.77% | [31] 16.9%
inactive: [1] 108% | [2] 116% | [5] 121% | [6] 120% | [9] 119% | [10] 119% | [13] 122% | [14] 130% | [17] 119% | [18] 116% | [21] 120% | [22] 112% | [25] 113% | [26] 124% | [28] 111% | [30] 128% | [32] 109%

COc1cc([C@H]2c3cc4c(cc3[C@@H](O[C@@H]3O[C@@H]5CO[C@@H](C)O[C@H]5[C@H](O)[C@@H]3O)[C@H]3COC(=O)[C@H]23)OCO4)cc(OC)c1O
inactive: [1] 115% | [2] 108% | [5] 108% | [6] 103% | [9] 123% | [10] 100% | [11] 101% | [12] 101% | [13] 112% | [14] 103% | [17] 106%
active: [3] 99.3% | [4] 97.3% | [7] 96.5% | [8] 90.8% | [15] 98.6% | [16] 97.4% | [18] 95.6% | [19] 99.3% | [20] 98.6% | [21] 75.1% | [22] 64.7% | [23] 99.1% | [24] 82% | [25] 72% | [26] 61.6% | [27] 79.8% | [28] 42.6% | [29] 38.1% | [30] 29.3% | [31] 55.2% | [32] 26.7%

C[C@H]1C[C@H]2[C@@H]3CCC4=CC(=O)C=C[C@]4(C)[C@@H]3C(=O)C[C@]2(C)[C@]1(O)C(=O)CO
inactive: [1] 114% | [2] 123% | [4] 119% | [5] 118% | [6] 124% | [7] 105% | [8] 116% | [9] 110% | [10] 119% | [12] 119% | [13] 113% | [14] 122% | [15] 103% | [16] 122% | [17] 109% | [18] 122% | [19] 102% | [20] 125% | [21] 111% | [22] 125% | [23] 100% | [24] 126% | [25] 125% | [26] 129% | [27] 108% | [28] 130% | [29] 119% | [30] 148% | [31] 112% | [32] 125%
active: [3] 96.8% | [11] 96.6%
